Experimental findings from PubChem BioAssay (Tox21) are described below.

A short description of assay [1]: Nuclear factor erythroid 2-related factor 2/antioxidant responsive element (Nrf2/ARE) small molecule agonists: qHTS cell viability counter screen in human keratinocytes (AID 1919968; active means well fitted curve in the direction sought with a large enough effect in the repeat runs; an effect the other way counts as inactive or inconclusive; further: nearly all actives have a fitted effect of over 55% in size). The method in brief: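 HaCaT ARE reporter line, 1,500 cells/well; 5 h settle, 37 C/5% CO2; cpd in DMSO pinned; 23 h exposure; CellTiter-Fluor, 1 h; fluorescence.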
(In qHTS, concentration-response curves come from the screen itself.)

Assay [2] has as its target Gonadotropin-releasing hormone receptor (Homo sapiens) (UniProt P30968). As to the kind of experiment: Human gonadotropin-releasing hormone receptor (GnRHR) small molecule agonists, calcium flux assay in GnRHR-HEK293 cells (AID 1920063). Further: nearly all actives have a fitted effect of over 35% in size. In short, it runs like this:
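GnRHR-HEK293, 1500 cells/well, 18 h 37 C/5% CO2; Ca dye 1 h 37 C; cpd pinned (DMSO), agonist mode; kinetic FL 480/540, 3 min, 1 s reads; 15 conc, n=3.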

Assay [3] deals with KiSS-1 receptor (Homo sapiens) (UniProt Q969F8). Kind of assay: Human kisspeptin (KISS1R) small molecule agonists, calcium flux assay in KISS1R-HEK293 cells (AID 1920064; active means well fitted curve in the direction sought with a large enough effect in the repeat runs; an effect the other way counts as inactive or inconclusive). The method in brief: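 Stable human KISS1R HEK293 line; 18 h plating, 37 C/5% CO2; calcium dye 1 h 37 C; compound pin transfer; kinetic fluorescence Ex/Em 480/540, 3 min.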
Assay [4] is described as follows: G protein-coupled receptor (GPCR) small molecule agonists, calcium flux assay: HEK293 wild type cell line counter screen (AID 1920065). In short, it runs like this:
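Kinetic fluorescence at Ex/Em 480/540, recorded every second over 3 min, served as the read-out after compound addition. Each compound was tested at 15 concentrations in triplicate on cells pre-loaded with calcium dye for 1 h.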

Assay [5] can be described thus: p53 small molecule agonists, cell-based qHTS assay with human liver microsomes: qHTS cell viability counter screen (AID 1963579). Further: nearly all actives have a fitted effect of over 45% in size. The method in brief: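 Metabolic activation used human liver microsomes and NADPH, both 0.5 mg/mL final, over 16 hours at 37 C on p53RE-bla cells (4,000/well). Cytotoxicity measured by CellTiter-Glo luminescence, 30 min at room temperature.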

Assay [6] in a line: p53 small molecule agonists, cell-based qHTS assay with rat liver microsomes: qHTS cell viability counter screen (AID 1963580). Further: nearly all actives have a fitted effect of over 45% in size. In short, it runs like this:
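HCT-116 p53RE-bla, 4,000 cells/well, 5 h pre-incubation; cpd + rat liver microsomes 0.5 mg/mL + NADPH 0.5 mg/mL (final); 16 h, 37 C; CellTiter-Glo, 30 min RT; luminescence.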

The nature of assay [7]: p53 small molecule agonists, cell-based qHTS assay: qHTS cell viability counter screen (AID 1963581). Further: nearly all actives have a fitted effect of over 45% in size. The method in brief:
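HCT-116 p53RE-bla cells, 4,000/well, plated 5 h before compound pin transfer; 16 h at 37 C; bla substrate 2 h RT; then CellTiter-Glo, 30 min RT, luminescence.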

Assay [8] addresses 5-hydroxytryptamine receptor 2A (Homo sapiens) (UniProt P28223). As to the kind of experiment: 5-hydroxytryptamine receptor 2A (HTR2A) small molecule antagonists, cell-based qHTS assay (AID 1963586). Further: nearly all actives have a fitted effect of over 45% in size. The method in brief:
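Antagonist-mode intracellular calcium assay: DOI (4 nM) added after 5 min compound pre-incubation at room temperature to dye-loaded HTR2A-CHO cells. Fluorescence followed for 3 min, sampled every second.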

Assay [9] has the same target. As to the kind of experiment: 5-hydroxytryptamine receptor 2A (HTR2A) small molecule agonists, cell-based qHTS assay (AID 1963587). Further: nearly all actives have a fitted effect of over 30% in size. The method in brief:
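Kinetic calcium-flux fluorescence (2 min, 1 sec intervals) after compound addition in agonist mode. HTR2A-CHO cells were cultured 18 h, then dye-loaded 1 h at 37 C.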

Assay [10] concerns the target Muscarinic acetylcholine receptor M1 (Homo sapiens) (UniProt P11229). Kind of assay: Cholinergic receptor muscarinic 1 (CHRM1) small molecule antagonists, cell-based qHTS assay (AID 1963588). Further: nearly all actives have a fitted effect of over 40% in size. In short, it runs like this: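 CHRM1-CHO calcium-flux assay, antagonist mode. Cells were seeded 18 h, dye-loaded 1 h at 37 C and given compound for 5 min at RT, then acetylcholine was added at 50nM. FDSS fluorescence was read 3 min; 15 concentrations, three runs.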

The target is the same in assay [11]. As to the kind of experiment: Cholinergic receptor muscarinic 1 (CHRM1) small molecule agonists, cell-based qHTS assay (AID 1963589). Further: nearly all actives have a fitted effect of over 35% in size. The method in brief:
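Human M1 in stable CHO line; 18 h plating, 1 h dye load 37 C; cpd added (agonist mode); Ca2+ fluorescence kinetic read, 1 s intervals; 15 conc, 3 runs.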

The nature of assay [12]: cAMP Responsive Elements (CRE) small molecule agonists, cell-based qHTS assay (AID 1963590). In short, it runs like this:
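HEK 293T CRE-bla, 2,000 cells/well, 18 h preincubation 37 C/5% CO2; cpds (DMSO) pinned, 3 h; LiveBLAzer B/G FRET substrate, 2 h RT.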

Assay [13] in a line: cAMP Responsive Elements (CRE) small molecule antagonists, cell-based qHTS assay (AID 1963591; active means well fitted inhibition curve with a large enough effect in the signal ratio in the repeat runs, not every such curve was filed as active; the % refers to the signal ratio). The method in brief:
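Beta-lactamase reporter read by FRET substrate (LiveBLAzer B/G) after 2 h at room temperature. CRE-bla HEK293T cells had received compound plus 0.25 uM (final) NKH477 for 3 h at 37 °C.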

Assay [14] has as its target Beta-2 adrenergic receptor (Homo sapiens) (UniProt P07550). Kind of assay: Adrenergic beta2 receptor (ADRB2) small molecule antagonists, cell-based qHTS assay (AID 1963592). Further: series mostly up to about 92 µM; nearly all actives have a fitted effect of over 50% in size. In short, it runs like this: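 Cells (CHO, stable ADRB2 overexpression) incubated 18-20hr at 37C; compounds added from DMSO; agonist mix (1nM isoproterenol, 100uM IBMX, 25uM Ro-20-1724) added; 0.5hr RT; d2-cAMP and anti-cAMP-cryptate added; 1hr RT; 665/615 nm read.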

Assay [15] concerns the target D(2) dopamine receptor (Homo sapiens) (UniProt P14416). Kind of assay: Dopamine D2 receptor (DRD2) small molecule agonists, cell-based qHTS assay (AID 1963594). Further: nearly all actives have a fitted effect of over 35% in size. The method in brief:
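cAMP accumulation in DRD2-HEK293 cells measured by HTRF after 1 h detection; compounds added 10 min before NKH477 (200nM […]) forskolin-analogue stimulation, 30 min at room temperature, with Ro20-1724 present at 0.1 mM final.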

The target is the same in assay [16]. As to the kind of experiment: Dopamine D2 receptor (DRD2) small molecule antagonists, cell-based qHTS assay (AID 1963595; active means well fitted inhibition curve with a large enough effect in the signal ratio in the repeat runs, with a control signal flat; the % refers to the signal ratio). The method in brief: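 HEK293 cells stably expressing DRD2, preincubated with 0.1 mM Ro20-1724 and compounds 10 min, were stimulated with 200 nM NKH477 plus 12 nM quinpirole for 30 min at room temperature; cAMP measured by HTRF (665/620 nm).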

Assay [17] is described as follows: p53 small molecule agonists, cell-based qHTS assay (AID 1963582; active means well fitted activation curve with a large enough effect in the signal ratio in the repeat runs, not every such curve was filed as active; the % refers to the signal ratio; further: potency means the concentration at half of the fitted maximal effect). The method in brief:
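Reporter line: p53RE-bla. Pre-incubation 5 h, 37 C, 5% CO2; compound (DMSO, pin tool) 16 h, 37 C; B/G FRET substrate 2 h RT; fluorescence intensity read.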

Assay [18] concerns the target Beta-2 adrenergic receptor (Homo sapiens) (UniProt P07550). As to the kind of experiment: Adrenergic beta2 receptor (ADRB2) small molecule agonists, cell-based qHTS assay (AID 1963593).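 Further: CHO cells stably overexpressing human ADRB2.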 In short, it runs like this: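 CHO cells stably over-expressing ADRB2 were plated overnight at 37C, then dosed with compounds plus a stimulation mix containing 100uM IBMX and 25uM Ro-20-1724 for 0.5hr at room temperature. cAMP was measured by HTRF competition, 1hr.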

Assay [19] can be described thus: p53 small molecule agonists, cell-based qHTS assay with rat liver microsomes (AID 1963578). The method in brief:
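Metabolic activation by rat liver microsomes and NADPH, each 0.5 mg/mL final, added right after compounds to p53RE-bla reporter cells (4,000/well, plated 5 h earlier). 16 h at 37 C, then LiveBLAzer substrate for 2 h at room temperature in the dark; fluorescence read-out.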

The structures appear in SMILES notation. Unmarked numbers belong to inactive results. Records with an inconclusive call do not appear. Active and inactive are the calls of the source. Unless noted, the call rests on the fitted dose curve.

Chain of Gonadotropin-releasing hormone receptor (Homo sapiens) (P30968 whole entry, looked up): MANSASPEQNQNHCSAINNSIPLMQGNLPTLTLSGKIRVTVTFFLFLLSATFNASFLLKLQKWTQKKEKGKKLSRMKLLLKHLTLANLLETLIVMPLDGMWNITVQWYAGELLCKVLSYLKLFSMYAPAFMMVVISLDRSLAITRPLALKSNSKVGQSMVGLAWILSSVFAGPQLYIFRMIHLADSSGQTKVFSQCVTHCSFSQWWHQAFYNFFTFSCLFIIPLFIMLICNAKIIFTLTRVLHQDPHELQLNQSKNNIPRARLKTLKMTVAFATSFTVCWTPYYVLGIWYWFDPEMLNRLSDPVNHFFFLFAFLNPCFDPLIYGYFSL
Chain of 5-hydroxytryptamine receptor 2A (Homo sapiens) (P28223 whole entry, looked up): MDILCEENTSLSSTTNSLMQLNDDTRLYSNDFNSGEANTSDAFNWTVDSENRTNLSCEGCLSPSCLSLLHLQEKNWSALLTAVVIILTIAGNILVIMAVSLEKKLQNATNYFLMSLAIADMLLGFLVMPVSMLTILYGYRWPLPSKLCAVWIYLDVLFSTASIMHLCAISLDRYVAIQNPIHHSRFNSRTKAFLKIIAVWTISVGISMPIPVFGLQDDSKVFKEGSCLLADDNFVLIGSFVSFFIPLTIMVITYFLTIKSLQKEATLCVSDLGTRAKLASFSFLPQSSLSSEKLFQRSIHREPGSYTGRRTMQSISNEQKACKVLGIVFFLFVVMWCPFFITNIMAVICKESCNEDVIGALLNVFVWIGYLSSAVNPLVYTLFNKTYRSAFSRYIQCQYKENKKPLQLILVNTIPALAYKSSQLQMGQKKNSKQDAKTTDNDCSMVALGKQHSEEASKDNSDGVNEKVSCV
Chain of D(2) dopamine receptor (Homo sapiens) (P14416 whole entry, looked up): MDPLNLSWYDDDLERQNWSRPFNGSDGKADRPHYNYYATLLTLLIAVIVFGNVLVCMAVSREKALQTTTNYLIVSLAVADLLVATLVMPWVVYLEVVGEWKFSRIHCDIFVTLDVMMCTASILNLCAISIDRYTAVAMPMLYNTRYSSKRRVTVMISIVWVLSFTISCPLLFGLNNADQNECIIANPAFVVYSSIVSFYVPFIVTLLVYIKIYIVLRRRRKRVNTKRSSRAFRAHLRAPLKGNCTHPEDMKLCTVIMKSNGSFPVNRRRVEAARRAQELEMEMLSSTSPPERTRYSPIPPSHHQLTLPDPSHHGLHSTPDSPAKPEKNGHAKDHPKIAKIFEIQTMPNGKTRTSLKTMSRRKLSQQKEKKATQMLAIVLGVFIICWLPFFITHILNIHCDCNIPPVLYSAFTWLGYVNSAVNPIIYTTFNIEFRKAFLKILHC
Chain of Muscarinic acetylcholine receptor M1 (Homo sapiens) (P11229 whole entry, looked up): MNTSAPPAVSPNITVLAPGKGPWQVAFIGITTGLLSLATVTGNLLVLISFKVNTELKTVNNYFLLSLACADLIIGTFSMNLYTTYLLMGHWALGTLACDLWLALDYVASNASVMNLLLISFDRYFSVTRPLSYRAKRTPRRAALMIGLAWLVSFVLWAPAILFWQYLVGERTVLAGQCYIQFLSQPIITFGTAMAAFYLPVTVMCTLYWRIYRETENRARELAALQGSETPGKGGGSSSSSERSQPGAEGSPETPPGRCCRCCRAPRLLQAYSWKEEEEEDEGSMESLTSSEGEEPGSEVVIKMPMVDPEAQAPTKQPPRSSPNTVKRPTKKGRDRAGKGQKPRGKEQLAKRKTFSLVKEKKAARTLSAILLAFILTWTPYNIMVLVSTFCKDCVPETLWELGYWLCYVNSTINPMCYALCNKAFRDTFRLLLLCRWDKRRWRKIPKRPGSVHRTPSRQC
Chain of Beta-2 adrenergic receptor (Homo sapiens) (P07550 whole entry, looked up): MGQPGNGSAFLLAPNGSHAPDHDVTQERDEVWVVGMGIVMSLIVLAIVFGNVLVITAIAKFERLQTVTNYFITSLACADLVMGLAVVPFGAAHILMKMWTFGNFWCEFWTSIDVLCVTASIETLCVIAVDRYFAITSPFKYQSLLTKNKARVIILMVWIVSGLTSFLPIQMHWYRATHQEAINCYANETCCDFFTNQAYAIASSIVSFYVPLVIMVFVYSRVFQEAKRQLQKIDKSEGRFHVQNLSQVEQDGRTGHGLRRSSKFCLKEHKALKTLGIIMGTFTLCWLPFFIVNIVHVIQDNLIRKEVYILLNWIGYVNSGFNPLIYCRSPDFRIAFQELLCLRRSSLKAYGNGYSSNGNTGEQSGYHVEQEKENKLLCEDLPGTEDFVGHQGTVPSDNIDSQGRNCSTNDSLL
Chain of KiSS-1 receptor (Homo sapiens) (Q969F8 whole entry, looked up): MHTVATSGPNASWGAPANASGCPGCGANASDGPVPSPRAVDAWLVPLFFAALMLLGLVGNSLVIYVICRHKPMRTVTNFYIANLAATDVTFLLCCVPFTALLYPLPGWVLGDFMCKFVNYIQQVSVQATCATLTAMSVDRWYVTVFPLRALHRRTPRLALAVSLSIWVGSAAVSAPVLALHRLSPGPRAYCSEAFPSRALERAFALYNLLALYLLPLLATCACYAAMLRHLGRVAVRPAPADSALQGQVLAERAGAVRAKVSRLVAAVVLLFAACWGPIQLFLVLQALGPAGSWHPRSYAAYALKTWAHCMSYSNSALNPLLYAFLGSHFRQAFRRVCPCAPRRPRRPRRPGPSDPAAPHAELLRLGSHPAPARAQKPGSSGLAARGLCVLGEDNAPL

In the case of `C=COC(C)=O`, the Potency entry in assay [1], in assay [2], in assay [3], in assay [4], in assay [5] and in [6] was “inactive” in each case. Also, the Potency result in assay [7], in [8], in [9], in assay [10], in assay [11] and in assay [12] was “inactive” in each case. The Potency result in [13], in assay [14], in assay [15] and in assay [16] was “inactive” throughout.

Take `COP(=S)(OC)Oc1nc(Cl)c(Cl)cc1Cl`: the Potency result in assay [1], in [2], in [3], in assay [4], in assay [5] and in assay [6] was “inactive” each time. Also, the Potency result in assay [7], in [17], in [8], in assay [9], in assay [10] and in assay [11] was “inactive” each time. Further, the Potency result in assay [14], in [18], in assay [15] and in assay [16] was “inactive” throughout.

As to `O=c1oc2ccccc2c(O)c1Cc1c(O)c2ccccc2oc1=O`, the Potency result in assay [1], in [2], in assay [3], in [4], in assay [19] and in assay [5] was “inactive” each time. Further, the Potency result in [6], in assay [13], in assay [14], in assay [18], in [15] and in [16] was “inactive” each time. In addition, the Potency in assay [17] is 5 µM (active).

On to `C#CCN1C(=O)COc2cc(F)c(N3C(=O)C4=C(CCCC4)C3=O)cc21`, for which the Potency result in [1], in assay [2], in [3], in [4], in assay [5] and in assay [6] was “inactive” throughout. Further, the Potency result in assay [7], in assay [8], in assay [9], in [11], in assay [13] and in assay [14] was “inactive” in each case. The Potency result in assay [18], in [15] and in assay [16] was “inactive” each time.

Regarding `Nc1c(Cl)c(Cl)c(Cl)c(Cl)c1Cl`, the Potency result in assay [1], in assay [2], in assay [3], in assay [4], in assay [5] and in [6] was “inactive” in each case. Also, the Potency entry in assay [7], in assay [8], in assay [9], in assay [10], in assay [11] and in assay [12] was “inactive” throughout. Also, the Potency entry in [14] and in assay [16] was “inactive” throughout.

On to `CCOC(=O)C(SP(=S)(OC)OC)c1ccccc1` (stereo unspecified), for which the Potency entry in [1], in [2], in assay [3], in assay [4], in assay [5] and in [6] was “inactive” each time. The Potency entry in [7], in [17], in assay [9], in assay [10], in assay [11] and in assay [12] was “inactive” in each case. For the same compound, the Potency entry in assay [13], in assay [14], in assay [18], in assay [15] and in assay [16] was “inactive” throughout.

As to `CCOP(=S)(OCC)SCCS(=O)(=O)CC`, the Potency entry in [1], in assay [2], in assay [3], in assay [4], in [5] and in [6] was “inactive” throughout. Besides, the Potency entry in assay [7], in assay [17], in assay [9], in assay [10], in assay [11] and in assay [12] was “inactive” throughout. Further, the Potency result in [13], in assay [14], in assay [18], in [15] and in assay [16] was “inactive” each time.

For `CCc1cc2c(s1)-n1c(C)nnc1CN=C2c1ccccc1Cl`, the Potency entry in assay [1], in [2], in [3], in [4], in assay [5] and in assay [6] was “inactive” each time. Further, the Potency entry in assay [7], in assay [8], in assay [9], in [10], in assay [11] and in assay [14] was “inactive” in each case. For the same compound, the Potency result in assay [16] is “inactive”.
